Source: PubChem
Luciferase inh – Photinus pyralis luciferase inhibition; P08659; purified P. pyralis luciferase, luminescence, biochemical; Potency, µM (series often up to 115 µM), actives largely listed as inhibitors; actives 2.5% (n = 76,000); AID 1347043; note: nearly all actives have a fitted effect of over 65% in size
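FLuc 10nM, D-luciferin 10uM, ATP 10uM, Mg acetate 10mM, Tris acetate pH 7.5, Tween/BSA; cpd qHTS; enzyme added last; CCD luminescence.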
GPT2 inh – GPT2 alanine aminotransferase inhibition. Recombinant GPT2, coupled pyruvate oxidase/HRP Amplex Red fluorescence. Potency, µM (top dose mostly 57.7 µM), actives largely listed as inhibitors. actives 0.25% (n = 100,000). AID 1671188; note: nearly all actives have a fitted effect of over 60% in size
Target sequence (Q8TD30 whole entry, looked up): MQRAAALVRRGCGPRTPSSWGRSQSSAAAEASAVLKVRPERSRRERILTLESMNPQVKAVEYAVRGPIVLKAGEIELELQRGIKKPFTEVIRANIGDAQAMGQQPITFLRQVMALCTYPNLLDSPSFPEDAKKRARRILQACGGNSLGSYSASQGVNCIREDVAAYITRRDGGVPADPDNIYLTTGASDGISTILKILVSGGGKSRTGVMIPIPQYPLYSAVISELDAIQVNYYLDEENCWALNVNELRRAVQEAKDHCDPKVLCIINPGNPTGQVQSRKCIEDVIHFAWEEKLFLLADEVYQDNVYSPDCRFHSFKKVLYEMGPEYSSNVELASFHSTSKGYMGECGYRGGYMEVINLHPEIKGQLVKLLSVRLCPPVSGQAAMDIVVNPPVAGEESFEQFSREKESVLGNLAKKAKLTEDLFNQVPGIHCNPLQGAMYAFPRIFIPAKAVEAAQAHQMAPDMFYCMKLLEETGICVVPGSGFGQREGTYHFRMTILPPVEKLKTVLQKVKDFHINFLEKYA
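Recombinant GPT2 (10ng/uL) with 250uM a-KG and 2mM L-alanine, 30 min at room temperature, in HEPES pH 7.5 buffer. Pyruvate detected by pyruvate oxidase/HRP/Amplex Red fluorescence after 30 min in the dark; AOA (50uM) as positive control.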
hNpr1 antagonist – human Npr1 receptor antagonism | actives 1.6% (n = 76,000) | Potency, µM (top dose mostly 46.3 µM), most hits filed as inhibitors | HEK293 hNpr1 GloSensor cGMP, ANP-stimulated luminescence; calls by dose curve; note: nearly all actives have a fitted effect of over 60% in size
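Compound pre-incubated 30 min at room temperature on GloSensor-loaded HEK293 cells stably carrying hNpr1 and the pGS-40F cGMP biosensor. Stimulation uses hNppA at 0.1 nM final; luminescence is taken at baseline and 20 min post-agonist.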
NIH3T3 tox – cytotoxic compounds in NIH 3T3 cells; AID 1345082; NIH 3T3 viability, CellTiter-Glo ATP luminescence, 48-72 h; Potency, µM (titrated, usually from 96.7 µM), actives largely listed as inhibitors; actives 4.3% (n = 94,000); note: nearly all actives have a fitted effect of over 55% in size
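Cytotoxicity was measured by CellTiter-Glo ATP luminescence after 48 or 72 h compound exposure at 37 °C. Mouse NIH 3T3 fibroblasts were seeded at 400 cells/well and dosed by 23 nL pin transfer.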
HEK293 tox – HEK 293 cell cytotoxicity; HEK 293 viability, ATP luminescence (CellTiter-Glo), 48-72 h; Potency, µM (series often up to 115 µM), most hits filed as inhibitors; actives 6.6% (n = 94,000); note: nearly all actives have a fitted effect of over 60% in size
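CellTiter-Glo luminescence (cellular ATP) was read after 48 or 72 hr of compound exposure at 37 degree Celsius. Cells were HEK 293 plated at 250 cells/well.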
Each line names hits and unclear results; the compound was inactive in the other large screens; ! = a repeat was not active. This is a sample that favours compounds with a hit; in the whole collection about 10% have one here. Unless noted, calls come from the whole dose curve; as a rule, active = well fitted curve in the direction sought with a large enough effect; inconclusive = small, poorly fitted or top-dose-only effect, or another doubt; inactive = no such curve, though single readings can be large; an effect the other way counts as inactive or inconclusive.

COc1ccc(NC(=O)C2CN(C3CCCCC3)C(=O)N2)cc1OC (stereo unspecified)	none (no result: Luciferase inh, hNpr1 antagonist)
CC(C)c1noc(CN(C)C(=O)c2csc3nc(-c4ccc(F)cc4)cn23)n1	hNpr1 antagonist inconclusive, NIH3T3 tox inconclusive, HEK293 tox 45µM
COCCn1ccc2c(C3=CCOCC3)nc(-c3cccc4cn[nH]c34)cc21	GPT2 inh inconclusive, NIH3T3 tox inconclusive, HEK293 tox 79µM
CN1CCC2(C1)CN(Cc1ccccc1)c1ccc(C(=O)NC3CCC3)cc12 (stereo unspecified)	NIH3T3 tox 79.4µM, HEK293 tox inconclusive
Cc1nc2c(OCC(=O)c3ccccc3)cccn2c(=O)c1-c1cc(C)n(-c2ccc(Cl)cc2)n1	Luciferase inh 28µM, NIH3T3 tox inconclusive, HEK293 tox inconclusive
Cn1nc(-c2ccncc2)cc1NC(=O)c1cccc(Br)c1	NIH3T3 tox inconclusive, HEK293 tox inconclusive (no result: Luciferase inh, hNpr1 antagonist)
COc1cccc(CC(=O)N2CCC3(CC2)OC(=O)N(Cc2ncccn2)C3(C)c2ccccc2)c1 (stereo unspecified)	NIH3T3 tox inconclusive
O=C(Cn1nc2c(cc1=O)CCCC2)NCCn1ccc2c(Cl)cccc21	NIH3T3 tox inconclusive, HEK293 tox inconclusive
COc1ccc(-n2nc(C3CCN(Cc4ccc(C)cc4)CC3)[nH]c2=O)cc1	NIH3T3 tox inconclusive, HEK293 tox 40µM!
COCCN1C(=O)CCc2cc(NC(=O)c3ccc4c(c3)OCO4)ccc21	Luciferase inh 40µM, HEK293 tox inconclusive
Cc1ccc([S+](=O)([O-])N2CCCC(C(=O)N3CCC4(CC3)CC(=O)Nc3ccccc3O4)C2)cc1 (stereo unspecified)	NIH3T3 tox inconclusive, HEK293 tox 35µM (no result: Luciferase inh, hNpr1 antagonist)
C=C[C@H]1[C@H](O[C@@H]2O[C@H](CO)[C@@H](O)[C@H](O)[C@H]2O)OC=C(C(=O)OC)[C@H]1C[C@@H]1c2cc(O)c(O)cc2CCN1C(C)=O	GPT2 inh 3.2µM (no result: Luciferase inh, hNpr1 antagonist, NIH3T3 tox, HEK293 tox)
O=C(Nc1ccc([C@@H](O)[C@H]2COCC(=O)N2CC2CC2)cc1)C1CCCC1	NIH3T3 tox inconclusive
COc1ccc(-n2nc(C)c([C@@H]3C=C[C@@H](NC(=S)NCC(C)C)C3)c2C)cc1	Luciferase inh 16µM, hNpr1 antagonist 28µM, NIH3T3 tox inconclusive, HEK293 tox 28µM
CC(Oc1ccccc1)C(=O)N1CC(Oc2cccc(-c3nc(-c4ccccc4)no3)c2)C1 (stereo unspecified)	Luciferase inh inconclusive, NIH3T3 tox 28µM, HEK293 tox 32µM
COc1ccc(C(=O)N2CCN(c3nccc(Nc4ccccc4OC)n3)CC2)cc1	NIH3T3 tox inconclusive, HEK293 tox 39.8µM (no result: Luciferase inh, hNpr1 antagonist)
COc1ccc2nc3n(c2c1)[C@@H](CNC(C)C)COC3	NIH3T3 tox 100µM
O=C(C[C@@H]1CCNC[C@@H]1Cc1cc(-c2ccc(F)cc2)on1)Nc1nccs1	NIH3T3 tox 100µM, HEK293 tox 100µM
COc1cccc(-c2cnc([C@@H]3COCCN3Cc3ccc(S(C)(=O)=O)cc3)[nH]2)c1	none
Cn1ncc2c(C(=O)NCc3ccc(F)cc3)cc(-c3cccnc3)nc21	NIH3T3 tox inconclusive, HEK293 tox inconclusive (no result: Luciferase inh, hNpr1 antagonist)
COCCCNC(=O)C(C)(C)Oc1nn(Cc2cccc(Cl)c2)c2ccccc12	hNpr1 antagonist inconclusive, NIH3T3 tox inconclusive, HEK293 tox inconclusive
O=C(NC1CCN(c2ccnc3ccnn23)CC1)c1cncc(Br)c1	HEK293 tox inconclusive (no result: Luciferase inh, hNpr1 antagonist)
O=C(c1cccc(Cl)c1)N1CCN(C(=O)c2nnn3c2COC(c2ccc(Cl)cc2)C3)CC1 (stereo unspecified)	NIH3T3 tox inconclusive, HEK293 tox inconclusive
COc1ccc(C(=O)NC2CCCN(c3cc(-c4ccccc4)[nH]n3)C2)cc1 (stereo unspecified)	Luciferase inh 25µM, NIH3T3 tox inconclusive, HEK293 tox inconclusive
